Results published in PubChem BioAssay AID1952 (The Scripps Research Institute Molecular Screening Center, 2009).
The campaign covered roughly 2,400 compounds. About 1,200 (50%) were called active. No stated cut-off is given here; in the data, active means inhibition above about 24%; inactive means the rest. The set was probably picked from earlier hits. The list is a sample of the results.

molecular target: Neuropeptides B/W receptor type 1 (Homo sapiens) (UniProt P48145); test: GPR7 receptor antagonists, confirmation, cell-based, fluorescence, single concentration (AID 1952); details: GPR7-expressing cells, calcium fluorescence antagonist mode; at 4.4 µM; active compounds read high;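 further: stimulated with the GPR7 agonist NPW; 0% = agonist plus vehicle and 100% = vehicle alone without agonist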
Sequence (P48145 whole entry, looked up): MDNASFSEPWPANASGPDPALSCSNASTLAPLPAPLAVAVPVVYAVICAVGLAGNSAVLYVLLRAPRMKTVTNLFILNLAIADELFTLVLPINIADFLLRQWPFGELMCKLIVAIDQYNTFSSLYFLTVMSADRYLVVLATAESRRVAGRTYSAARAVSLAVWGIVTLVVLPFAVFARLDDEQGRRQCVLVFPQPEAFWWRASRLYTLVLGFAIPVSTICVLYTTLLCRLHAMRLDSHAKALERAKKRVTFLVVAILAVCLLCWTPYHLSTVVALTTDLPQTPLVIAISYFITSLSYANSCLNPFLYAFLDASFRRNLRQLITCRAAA

inhibition, active:
CC(C)(C)CC(C)(C)NCC(O)COCCOc1ccc(Br)cc1 (stereo unspecified) 47.2%
Nc1nnc(SCC(=O)Nc2ccc3nc(SCC(=O)Nc4ccccc4)sc3c2)s1 59.8%
CC(C)OCCCNc1ncnc2c1[nH]c1ccc(F)cc12 39.2%
CCSc1nsc(NC(=O)Nc2cccc(C(C)=O)c2)n1 43.7%
N=c1n(CCc2ccccc2)c2ccccc2n1Cc1ccccc1F 36.4%
OC(CNCC1CCCO1)Cn1c2ccc(Br)cc2c2cc(Br)ccc21 (stereo unspecified) 78.3%
CCc1ccc(NC(=O)c2ccc(Cn3cc([N+](=O)[O-])cn3)cc2)cc1 29.5%
O=C(CSCc1ccc([N+](=O)[O-])cc1)NCCSCc1ccccc1 35.4%
c1ccc(C2CNCc3c2ccc2ccccc32)cc1 (stereo unspecified) 89.5%
CN(c1ccccc1)S(=O)(=O)c1ccc(C(=O)NCCc2ccccc2)cc1 24.1%
Cc1cccc(-c2nc3ccc(C(=O)NCCN4CCN(C)CC4)cc3nc2-c2cccc(C)c2)c1 41.8%
Cc1ccc2nc(C)c3c(c2c1)N(c1ccccc1)CC3 37.9%
CCc1ccc(OCC2c3cc(OC)c(OC)cc3CCN2C(C)=O)cc1 (stereo unspecified) 30%
Cc1ccc(O)c(NC(=S)NC(=O)COc2ccc(Br)cc2)c1 88.8%
Clc1ccc(-c2cc(C3CCNCC3)[nH]n2)c(Cl)c1 34.3%
COc1ccc(C2Nc3ccccc3C(=O)N2Cc2ccccc2)cc1Cn1nnc2ccccc21 (stereo unspecified) 31.7%
Clc1ccc(C2CC(c3cccs3)n3ncnc3N2)cc1Cl (stereo unspecified) 31.9%
CCCCCCCCCCOC(=O)Cn1c(COc2cccc(OC)c2)[n+](C)c2ccccc21 78.9%
O=C(Nc1ccc2ccccc2c1)Nc1ccc2snnc2c1 55.7%
Cc1cc(OCc2ccc(C(=O)Nc3ccc(C(=O)O)cc3)o2)ccc1Cl 44.9%
COc1ccc(NS(=O)(=O)c2ccc(NC(=S)NC(=O)CC(C)C)cc2)cc1 35.8%
CCc1ccc(N(C(=O)c2csnn2)C(C(=O)NC2CCCCC2)c2ccncc2)cc1 (stereo unspecified) 34.2%
COc1ccc([N+](=O)[O-])cc1N(CC(O)CN(CC(C)C)CC(C)C)S(=O)(=O)c1ccc(C)cc1 (stereo unspecified) 31.9%
CCN1CCN(c2ccc([N+](=O)[O-])cc2C(=O)c2ccc(Cl)cc2)CC1 39.6%
COc1ccccc1N1CCN(c2ncnc3sc(C)c(-c4ccccc4)c23)CC1 37.2%
CCOc1ccc(Cn2nnc(C(=O)NCc3ccccc3)c2N)cc1 52.4%
CCCOc1ccccc1C1CC(=O)Nc2cc3c(cc21)OCO3 (stereo unspecified) 24.6%
COc1ccc(C(CCNCc2ccccc2F)c2ccc(F)cc2)cc1 (stereo unspecified) 47.2%
CC1CN(C(=O)CCC(=O)NCCCN2CCC(Cc3ccccc3)CC2)c2cc(Cl)ccc2O1 (stereo unspecified) 49.4%
O=C(Nc1nc(-c2ccc3c(c2)OCO3)cs1)c1ccncc1 55.1%
CCN1/C(=C\c2ccc3ccccc3[n+]2CC)Sc2cc(C)ccc21 49.3%
CC(C(=O)N1CCN(c2ccccc2F)CC1)c1ccc([N+](=O)[O-])cc1 (stereo unspecified) 42.2%
O=C(NCCCN1CCOCC1)c1ccc2c(c1)N(Cc1cccc(F)c1)C(=O)c1ccccc1S2 24.3%
CCc1ccc2nc(N(CCCN(C)C)C(=O)c3ccc4c(c3)OCCO4)sc2c1 40%
COc1cc(OC)c(-n2cc(-c3ccc(Cl)cc3)[nH]c2=O)cc1Cl 60.4%
O=C(Cc1ccc(Cl)cc1)NC(=S)Nc1ccccc1O 84.5%
O=[N+]([O-])/C=C/c1ccc2c(ccn2Cc2ccccc2)c1 92.4%
CN(c1cccc(NC(=O)Nc2ccc(Cl)cc2)c1)S(C)(=O)=O 31%
CCC(C(=O)Nc1ccc(C(C)C)cc1)c1ccccc1 (stereo unspecified) 94.1%
CC(=O)N1CCCc2cc(S(=O)(=O)N3CCCC(C(=O)N4CCN(c5cccc(Cl)c5)CC4)C3)ccc21 (stereo unspecified) 69.6%
COc1ccc(CS(=O)/C(Cl)=C(/Cl)C(=O)Nc2ccc(OC)nc2)cc1 (stereo unspecified) 63.6%
CN(C)S(=O)(=O)N1CCC(Oc2cccc(C(=O)NCCCC3CCCC3)c2)CC1 40.1%
N=c1c2c(-c3ccccc3)c(-c3ccccc3)n(Cc3ccccc3)c2ncn1CCCO 26.6%
C=CCC1(CC=C)CCCN1C(=O)c1cc(COc2ccc(-n3cncn3)cc2)on1 29.2%
O=C(CN1CCN(C(=S)NC2CCCC2)CC1)Nc1ccc(Oc2ccccc2)cc1 28.6%
O=C(NCCCN1CCN(c2ccc(F)cc2)CC1)Nc1ccc([N+](=O)[O-])cc1 41.9%
N#CC1=C(SCc2ccc(C#N)cc2)N=C(N)C(c2nc(-c3ccccc3)cs2)C12CCCCC2 (stereo unspecified) 44.2%
Cc1cccc(CS(=O)(=O)c2ncc(Cl)c(C(=O)Nc3ccc(F)cc3)n2)c1 51.2%

inhibition, inactive:
O=C(CN1C(=O)/C(=C/c2ccccc2F)Sc2ccccc21)NCc1cccnc1 -18%
O=S(=O)(c1ccc(OCC(O)CN2CCN(c3ccccc3Cl)CC2)cc1)N1CCOCC1 (stereo unspecified) 11.4%
Cc1c(CCO)c(=O)n(-c2ccccc2)n1S(=O)(=O)c1ccc(F)cc1 -9.84%
Cc1ccc(NC(=O)CN2CCC3(O)CCCCC3C2c2ccc3c(c2)OCO3)c(C)c1 (stereo unspecified) 19.6%
O=C(Nc1ccccc1F)c1ccc2c(c1)OCO2 -16.6%
O=C(CCc1ccccc1)Nc1ccc(NC(=O)C2CC2)nc1 17.6%
Oc1cccc(/C=N/Nc2ccc(Cl)nn2)c1O 4.11%
CCN(CC)CCOCCOc1ccc(Cl)c2ccccc12 20.8%
Cc1ccc(NC2=C(Cl)C(=O)OC2OC(=O)c2ccccc2C)cc1 (stereo unspecified) 4.37%
COc1ccccc1Oc1ccc(S(=O)(=O)Nc2cccnc2)cc1 16.8%
Cc1ccc(SCc2cc(=O)[nH]c(N3CCCCC3)n2)cc1 -9.2%
S=C(NCCc1ccccc1)Nc1ccccc1 1.82%
COc1ccc(C)cc1NC(=O)NCCCCc1ccccc1 4.53%
COc1ccccc1CNC(=O)COc1ccc(C)nc1[N+](=O)[O-] 2.95%
Cc1ccc(NC(=O)CN2C(=O)NC(C)(c3ccc(Cl)cc3)C2=O)c(Br)c1 (stereo unspecified) 18.8%
COCCCNC(=S)N1CCN(c2nc(-c3cccc(OC)c3)cs2)CC1 19%
COc1ccccc1N(C(=O)Cn1nnc2ccccc21)C(C(=O)NCc1ccco1)c1ccc(C)o1 (stereo unspecified) 22.8%
CCn1c2ccc(F)cc2c2nnc(SCCN3CCOCC3)nc21 -14.4%
O=[N+]([O-])c1ccc(N(CCO)Cc2ccccc2)c([N+](=O)[O-])c1 23.3%
COCCN(Cc1cc2cc3c(cc2nc1Cl)OCO3)C(=O)c1cccc(C)c1 -7.71%
O=C(COc1ccccc1)NCc1ccc2c(c1)OCO2 14.3%
CCC(C)c1ccccc1NC(=O)CN(C)CC(=O)Nc1ccccc1SC (stereo unspecified) 19.5%
CC1(C)CC(CNCCC(c2ccc(F)cc2)c2ccco2)CCO1 (stereo unspecified) 12.5%
Fc1ccc(-c2ccc(-c3nn4c(-c5ccco5)nnc4s3)o2)cc1 8.54%
CCOc1ccc(C(=O)NC(=S)Nc2ccc(N3CCOCC3)c(Cl)c2)cc1[N+](=O)[O-] -6.59%
Cc1ccccc1CN1C[C@@H]2C[C@@H](c3cn(C)nc3-c3ccccc3)N3CCC[C@@]23C1=O 21.9%
CCN1CCN(c2c(Cl)cccc2NC(=O)c2ccc(Br)o2)CC1 21%
Cc1ccccc1Nc1nnc(SCC(=O)c2cc3ccccc3o2)s1 3.71%
C=CCNC(=O)COC(=O)c1ccccc1C(=O)N(C)C1CCCCC1 -3.62%
O=C(CSc1nnc(-c2ccco2)o1)NCC(=O)c1ccccc1 -14.8%
CC(=O)Nc1ccc(S(=O)(=O)N(C)CC(=O)NCCC2=CCCCC2)cc1 -0.53%
Cc1ccc(S(=O)(=O)n2cnc3ccccc32)c(C)c1 -4.27%
CCc1c(C)nc2c(-c3ccccc3)c(C)nn2c1Nc1ccc(NC(C)=O)cc1 4.93%
O=C(Nc1ccc2c(c1)OCO2)C1CC(c2c(F)cccc2Cl)=NO1 (stereo unspecified) 8.85%
O=C(NCCNc1ccc([N+](=O)[O-])cc1Cl)c1ccccc1F 18.8%
O=C(CCCN1CCc2[nH]c3ccc(F)cc3c2C1)c1ccc(F)cc1 18.6%
Cc1cc(OC(C)C(=O)NC2CC(C)(C)NC(C)(C)C2)c2c(C)cc(=O)oc2c1 (stereo unspecified) -2.7%
CCOc1ncccc1C(=O)NCCc1ccc(OC)cc1 15%
Cc1ccc(NC(=S)N(CCCN2CCC(C)CC2)Cc2ccco2)cc1 0.61%
COc1ccc(N=C2SC(C(=O)Nc3ccc(F)cc3)CC(=O)N2C)cc1 (stereo unspecified) 4.38%
Cc1ccc(CNC(=O)C2CCN(S(=O)(=O)c3ccc4nc5c(c(C(=O)O)c4c3)CC(C)CC5)CC2)cc1 (stereo unspecified) 16.8%
CC(C)(C)NCc1cc(Br)ccc1OC1CCCC1 23.2%
CCOC(=O)C1CSC(CC(=O)Nc2ccc(OCC)cc2)C(=O)N1 (stereo unspecified) 2.35%
